Experiment [1] deals with Plasmodium falciparum Sir2 (PF13_0152, Sir2A). The experiment in a line: Plasmodium falciparum Sir2A binding compounds – biochemical, small-molecule microarray, 635 nm fluorescence, primary screen (AID 1098).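 Further: score merges spot fluorescence intensity with its signal-to-noise ratio.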 To be noted: fluorescence 635 nm, higher = more signal.
Experiment [2] in a line: probe aDKK1 binding to arrayed compounds – biochemical, biotinylated probe, 635/667 nm fluorescence, primary screen (AID 1099).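 Further: score merges 667nm spot fluorescence with signal to noise across triplicate slides; reference of the scale not given here.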 Conditions: small-molecule microarray, higher = more signal.
A short description of experiment [3]: probe aCHRDL2 binding to arrayed compounds – biochemical, biotinylated probe, 635/667 nm fluorescence, primary screen (AID 1100). To be noted: small-molecule microarray, higher = more signal.
Experiment [4] is described as follows: change in splice reporter luminescence, either direction, cell-based, HEK293, spliceosome inhibition project, primary screen (AID 1101).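 Further: HEK293 cells carrying a splicing-competent luciferase reporter gene; test concentration not given here.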 Conditions: HEK293 splicing luciferase reporter, 24 h, higher = more signal, called active from +8 up or from −8 down. On the technique in general: In a reporter assay the amount or activity of a reporter protein is the signal.

In experiment [5] the target is Fibroblast growth factor 10 (Homo sapiens) (UniProt O15520). Nature of the experiment: compounds binding fibroblast growth factor 10 – biochemical, small-molecule microarray, 635 nm fluorescence, primary screen (AID 1102). Conditions: FGF10 binding, fluorescence 635 nm, higher = more signal.
Sequence of Fibroblast growth factor 10 (Homo sapiens) (O15520 whole entry, looked up): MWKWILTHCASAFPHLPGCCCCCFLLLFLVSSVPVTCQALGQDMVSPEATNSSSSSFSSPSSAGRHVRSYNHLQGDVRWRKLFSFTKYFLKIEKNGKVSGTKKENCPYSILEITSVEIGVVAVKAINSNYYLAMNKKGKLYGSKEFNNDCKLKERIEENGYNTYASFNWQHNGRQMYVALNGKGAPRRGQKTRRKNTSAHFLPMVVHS
Experiment [6] deals with glycogen synthase kinase-3 (GSK3A per assay name; protocol says GSK3B). Nature of the experiment: compounds binding glycogen synthase kinase-3 – biochemical, small-molecule microarray, 635 nm fluorescence, GSK3A, primary screen (AID 1103). Further: the record names both GSK3A and GSK3B. To be noted: fluorescence 635 nm, higher = more signal.
For experiment [7], the target named is Epidermal growth factor receptor (Homo sapiens) (UniProt P00533). Nature of the experiment: compounds binding epidermal growth factor receptor – biochemical, small-molecule microarray, 635 nm fluorescence, primary screen (AID 1104).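 Further: score merges 667 nm emission intensity with spot signal to noise over triplicate slides.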 To be noted: EGFR binding, higher = more signal.
Sequence of Epidermal growth factor receptor (Homo sapiens) (P00533 whole entry, looked up): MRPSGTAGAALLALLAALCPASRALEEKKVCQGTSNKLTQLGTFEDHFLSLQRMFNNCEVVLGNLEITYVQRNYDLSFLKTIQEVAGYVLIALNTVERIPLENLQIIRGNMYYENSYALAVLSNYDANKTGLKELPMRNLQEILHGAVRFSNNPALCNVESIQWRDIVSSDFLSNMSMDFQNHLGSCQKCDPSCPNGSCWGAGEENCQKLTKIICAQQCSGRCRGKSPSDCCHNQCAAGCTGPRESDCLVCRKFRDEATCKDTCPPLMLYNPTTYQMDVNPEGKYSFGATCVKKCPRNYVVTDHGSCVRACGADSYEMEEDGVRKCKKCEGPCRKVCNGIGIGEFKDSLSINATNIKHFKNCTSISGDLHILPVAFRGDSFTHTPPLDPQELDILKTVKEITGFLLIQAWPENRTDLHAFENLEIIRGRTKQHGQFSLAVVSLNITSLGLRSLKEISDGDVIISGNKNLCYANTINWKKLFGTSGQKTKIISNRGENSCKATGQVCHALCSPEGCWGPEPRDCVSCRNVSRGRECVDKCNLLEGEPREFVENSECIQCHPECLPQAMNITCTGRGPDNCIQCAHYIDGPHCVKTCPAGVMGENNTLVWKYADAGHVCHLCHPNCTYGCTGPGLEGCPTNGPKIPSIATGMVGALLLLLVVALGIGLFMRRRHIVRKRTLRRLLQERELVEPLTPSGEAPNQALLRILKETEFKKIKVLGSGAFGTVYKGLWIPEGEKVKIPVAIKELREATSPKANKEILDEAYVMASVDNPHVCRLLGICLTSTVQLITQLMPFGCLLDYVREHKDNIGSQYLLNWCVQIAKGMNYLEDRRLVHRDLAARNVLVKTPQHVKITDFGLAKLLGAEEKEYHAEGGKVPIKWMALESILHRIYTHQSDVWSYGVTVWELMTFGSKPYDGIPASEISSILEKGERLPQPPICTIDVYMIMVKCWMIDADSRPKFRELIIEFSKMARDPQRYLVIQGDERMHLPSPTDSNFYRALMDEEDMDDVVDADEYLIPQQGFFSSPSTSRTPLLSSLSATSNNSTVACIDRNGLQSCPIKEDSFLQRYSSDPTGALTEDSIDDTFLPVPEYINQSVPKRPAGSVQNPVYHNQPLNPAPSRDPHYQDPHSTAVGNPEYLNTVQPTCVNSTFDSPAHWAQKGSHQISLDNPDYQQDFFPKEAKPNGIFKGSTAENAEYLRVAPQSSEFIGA
The target in experiment [8] is Follistatin-related protein 3 (Homo sapiens) (UniProt O95633). The experiment in a line: compounds binding follistatin-related protein 3 – biochemical, small-molecule microarray, 635 nm fluorescence, primary screen (AID 1105).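 Further: score merges emission near 667 nm and signal to noise per printed spot across three slides.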 Conditions: FSTL3 binding, higher = more signal.
Sequence of Follistatin-related protein 3 (Homo sapiens) (O95633 whole entry, looked up): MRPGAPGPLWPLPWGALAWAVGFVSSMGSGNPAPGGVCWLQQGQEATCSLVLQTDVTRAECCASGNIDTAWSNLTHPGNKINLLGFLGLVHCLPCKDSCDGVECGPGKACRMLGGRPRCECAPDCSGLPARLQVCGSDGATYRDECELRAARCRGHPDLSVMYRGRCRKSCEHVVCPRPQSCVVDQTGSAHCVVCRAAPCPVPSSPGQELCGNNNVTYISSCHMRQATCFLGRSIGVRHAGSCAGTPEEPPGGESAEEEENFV
The target in experiment [9] is Dickkopf-related protein 1 (Homo sapiens) (UniProt O94907). The experiment in a line: small molecules binding DKK1 protein – biochemical, small-molecule microarray, 635 nm fluorescence scan, primary screen (AID 1106).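 Further: score merges emission near 667 nm with signal to noise over three replicate slides.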 Conditions: higher = more signal.
Sequence of Dickkopf-related protein 1 (Homo sapiens) (O94907 whole entry, looked up): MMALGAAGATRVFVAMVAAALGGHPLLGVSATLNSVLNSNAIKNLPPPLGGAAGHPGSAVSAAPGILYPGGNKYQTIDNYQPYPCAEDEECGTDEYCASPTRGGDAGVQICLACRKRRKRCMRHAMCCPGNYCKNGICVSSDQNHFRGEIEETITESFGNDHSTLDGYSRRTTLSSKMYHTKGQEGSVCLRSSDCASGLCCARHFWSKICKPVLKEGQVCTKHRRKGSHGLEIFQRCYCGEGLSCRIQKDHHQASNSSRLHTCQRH
The test system of experiment [10] is Inhibin beta A chain (activin A). Nature of the experiment: small molecules binding activin A – biochemical, small-molecule microarray, 635 nm fluorescence scan, primary screen (AID 1107).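 Further: mouse activin A protein probed at 4.33 µg/mL on printed slides; score merges bound-protein fluorescence near 667 nm with spot signal-to-noise.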 To be noted: INHBA, higher = more signal.

Calls of active or inactive are those of the source.

For `CCCC=C(CCC)[C@@H](NC(=O)c1cccs1)c1ccc(C(F)(F)F)cc1`, the composite z-score was 0.119 in experiment [1]; 0.607 in experiment [2]; 0.406 in experiment [3]; 0.36 in experiment [5]; 1.25 in experiment [6]; 0.569 in [7]. Besides, the composite z-score in experiment [8] was 0.857; in experiment [9], -0.568; in experiment [10], 0.454. For the same molecule, the z-score in experiment [4] is -2.16 (inactive).

In the case of `C=C(CCCC)/C(=C/C[C@@H](OC(=O)c1ccncc1)c1ccc(OCCO)cc1)c1cc(C(=O)OC)ccc1OC`, the composite z-score in experiment [1] was 0.0247; in [2], 0.0101; in [3] it was -0.287; in experiment [5], 0.876; in experiment [6] it was 0.605; in experiment [7], -0.0331. The composite z-score in [8] was 0.937; in experiment [9], 0.135; in experiment [10] it was 0.218. Further, the z-score in experiment [4] is 0.489 (inactive).

Turning to `C=CCC(OC(C)=O)[C@@H]1[C@@H](N(Cc2ccc(-c3ccccc3)cc2)C(=O)Cc2ccc(OC)cc2)c2cc(OCCCO)ccc2N1C(=O)Cc1ccc2ccccc2c1` (stereo not given in full), the composite z-score was -0.324 in [1]; -0.0834 in experiment [2]; 0.308 in experiment [3]; -0.437 in experiment [5]; -0.299 in experiment [6]; -0.163 in experiment [7]. The composite z-score in [8] is -0.0274; in experiment [9], -0.0237; in experiment [10], 1.06. In addition, the z-score in experiment [4] was 0.247 (inactive).

In the case of `C=C(COC)/C(=C/C[C@@H](OC(=O)c1ccncc1)c1ccc(CO)o1)c1cc(C(=O)OC)ccc1OC`, the composite z-score in experiment [1] is 1.2; in [2], 0.0709; in [3] it was -0.623; in experiment [5] it was 1.47; in experiment [6], 1.15; in experiment [7], 1.06. Also, the results for the composite z-score in [8], in experiment [9] and in experiment [10] were 1.48, 1.27 and 1.03, respectively. In experiment [4], the z-score was 0.804 (inactive).

Turning to `COC(=O)c1c(CC[C@@H](CO)NC(=O)NCCn2cc(C3(O)CCCC3)nn2)oc(C(C)=O)c1C(=O)OC`, the composite z-score in experiment [1] was 0.546; in experiment [2] it was -0.147; in experiment [3] it was -0.26; in experiment [5], -0.0339; in [6], -0.0275; in experiment [7], 0.218. The composite z-score in experiment [8] is -0.234; in [9] it was 0.0587; in experiment [10], 0.129. Also, in [4], the z-score is -0.152 (inactive).

For the molecule `C=C[C@H](CO)NS(=O)(=O)c1ccc(Br)cc1`, the composite z-score in [1] is 0.54; in [2], 0.867; in experiment [3], -0.54; in experiment [5] it was 0.335; in experiment [6], 0.526; in [7], 0.393. The composite z-score in experiment [8] came to 0.695; in experiment [9] it was 0.751; in experiment [10] it was 0.84. Besides, in experiment [4], the z-score was -0.0902 (inactive).

Take `C=C(CCCC)/C(=C/C[C@H](OC(=O)c1ccncc1)c1ccccc1OCCO)c1cnc2ccccc2c1`: the composite z-score in [1] is 0.869; in experiment [2], -0.037; in experiment [3] it was -0.286; in [5], 1.08; in [6], 0.898; in experiment [7], 0.591. The composite z-score in experiment [8] was found to be 1.49; in experiment [9] it was 0.472; in experiment [10] it was 1.66. The z-score in experiment [4] is -0.292 (inactive).

On to `COC(=O)C(CC#Cc1ccc2c(c1)[C@]1(C(=O)N2)[C@H](C(=O)Nc2nc3ccccc3s2)[C@H]2C(=O)O[C@H](c3ccccc3)[C@H](c3ccccc3)N2[C@@H]1c1ccc(O)cc1)C(=O)OC`, for which the composite z-score in experiment [1] is 1.18; in experiment [2] it was 0.381; in experiment [3], 0.454; in experiment [5], 1.28; in experiment [6], 1.29; in experiment [7], 0.642. Moreover, the composite z-score in experiment [8] was 1.4; in [9] it was 0.829; in experiment [10], 0.381. Besides, the z-score in experiment [4] is -0.204 (inactive).

For the molecule `CCCCN1CC=CC23O[C@@H]4C=CCCOC(=O)C4[C@H]2C(=O)N(CCCCCCO)[C@@H]3C1=O` (stereo not given in full), the composite z-score in experiment [1] was 1.45; in experiment [2], -0.466; in experiment [3], -0.112; in [5], -1.22; in experiment [6] it was -0.163; in [7], -0.677. Moreover, the results for the composite z-score in experiment [8], in experiment [9] and in [10] were -0.187, -1.21 and -0.39, respectively. The z-score in experiment [4] was 0.705 (inactive).

For the molecule `COc1ccc(/C=C/C=O)cc1`, the composite z-score in [1] was -0.166; in experiment [2], -0.201; in experiment [3], -0.32; in experiment [5] it was 0.188; in [6], 0.0929; in experiment [7] it was -0.0607. Further, the composite z-score stood at 0.679 in experiment [8], 0.406 in [9] and 0.664 in experiment [10]. Further, the z-score in experiment [4] is -0.903 (inactive).

As to `COCCOC(=O)N1C(=O)[C@@]2(c3ccccc31)[C@H](c1ccccc1OCCO)N1[C@H](c3ccccc3)[C@H](c3ccccc3)OC(=O)[C@H]1[C@@H]2C(=O)N1CCN(c2ncccn2)CC1`, the composite z-score came to 1.21 in experiment [1]; 0.386 in experiment [2]; 0.72 in experiment [3]; 0.357 in [5]; 0.852 in [6]; 0.792 in experiment [7]. Further, the composite z-score in experiment [8] is 0.555; in experiment [9] it was 0.471; in experiment [10], -0.0468. Further, the z-score in [4] is -0.869 (inactive).

`COCCOC(=O)N1C(=O)[C@@]2(c3cc(C#CC4(O)CCCCCC4)ccc31)[C@H](c1ccccc1OCCO)N1[C@H](c3ccccc3)[C@H](c3ccccc3)OC(=O)[C@H]1[C@@H]2C(=O)N1CCN(c2ncccn2)CC1`: the composite z-score in [1] was 0.892; in experiment [2], 0.0468; in experiment [3], -0.0635; in [5], 1.12; in experiment [6], 1.03; in [7] it was 0.484. The composite z-score in [8] amounted to 1.18; in [9], 0.991; in [10], 0.244. Further, in [4], the z-score was 0.514 (inactive).

In the case of `C=CC(=C)[C@H]1Oc2ccccc2S(=O)(=O)N2CCC[C@@H]12`, the composite z-score in experiment [1] is -0.0608; in [2] it was -0.144; in [3], -0.0159; in experiment [5] it was -0.249; in experiment [6], -0.486; in [7] it was 0.0976. Besides, the composite z-score is -0.0111 in [8], 0.317 in [9] and 1.07 in experiment [10]. Besides, the z-score in experiment [4] is -0.629 (inactive).

Take `C=C[C@H](C)[C@@H](OC(=O)Nc1ccc(OC)cc1)c1ccc(O)c2ccccc12`: the composite z-score was 0.408 in experiment [1]; -0.398 in experiment [2]; -0.083 in experiment [3]; -0.117 in experiment [5]; -0.177 in [6]; -0.568 in experiment [7]. The composite z-score was 0.386 in experiment [8], 0.209 in experiment [9] and 0.722 in experiment [10]. In addition, the z-score in experiment [4] was 2.41 (inactive).

As for `COc1ccc([C@H]2OC[C@@H]3C[C@@H](Cc4ccccc4)C(=O)N32)cc1`, the composite z-score in experiment [1] is 0.143; in experiment [2] it was -0.191; in [3] it was -0.435; in [5] it was 1.3; in experiment [6], 0.228; in experiment [7], 0.424. Also, the figures for the composite z-score in [8], in experiment [9] and in [10] were 0.821, 0.326 and -0.0187, respectively. Besides, the z-score in experiment [4] is 0.247 (inactive).

Take `COCCOC(=O)N1C(=O)[C@@]2(c3cc(C#CCNC(N)=O)ccc31)[C@H](C(=O)Nc1nc3ccccc3s1)[C@H]1C(=O)O[C@H](c3ccccc3)[C@H](c3ccccc3)N1[C@@H]2c1ccc(OCCO)cc1`: the composite z-score in experiment [1] is -0.112; in [2] it was 0.92; in experiment [3], 0.795; in [5], 1.11; in [6], 0.755; in experiment [7], 0.373. The composite z-score amounted to 0.963 in experiment [8], 1.15 in [9] and 0.542 in [10]. The z-score in experiment [4] was -0.239 (inactive).

The values above are taken from PubChem BioAssay.
